Data taken from ChEMBL document CHEMBL1961873, “Compounds: GSK PKIS; Assays: Nanosyn kinase panel” (2012).

Key:
[1] = target: Mitogen-activated protein kinase 3 (Homo sapiens) (UniProt P27361); conditions: at 1 µM;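 further: values are mean percent inhibition of MAPK3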
[2] = target: SRSF protein kinase 3 (Homo sapiens) (UniProt Q9UPE1); conditions: at 0.1 µM
[3] = target: SRSF protein kinase 3 (Homo sapiens) (UniProt Q9UPE1); conditions: at 1 µM
[4] = target: Mitogen-activated protein kinase 14 (Homo sapiens) (UniProt Q16539); conditions: at 0.1 µM
Chain of Mitogen-activated protein kinase 14 (Homo sapiens) (Q16539 whole entry): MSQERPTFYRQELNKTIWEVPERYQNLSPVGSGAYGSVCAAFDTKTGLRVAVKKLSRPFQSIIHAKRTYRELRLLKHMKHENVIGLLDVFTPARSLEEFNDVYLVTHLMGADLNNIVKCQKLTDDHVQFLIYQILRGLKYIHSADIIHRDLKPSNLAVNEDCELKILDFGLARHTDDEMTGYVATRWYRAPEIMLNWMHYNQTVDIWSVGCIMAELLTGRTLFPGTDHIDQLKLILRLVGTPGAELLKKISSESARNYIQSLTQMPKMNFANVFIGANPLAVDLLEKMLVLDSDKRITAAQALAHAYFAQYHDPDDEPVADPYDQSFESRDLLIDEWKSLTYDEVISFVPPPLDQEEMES

[5] = target: Mitogen-activated protein kinase 14 (Homo sapiens) (UniProt Q16539); conditions: at 1 µM
[6] = target: Mitogen-activated protein kinase 11 (Homo sapiens) (UniProt Q15759); conditions: at 0.1 µM
Chain of Mitogen-activated protein kinase 11 (Homo sapiens) (Q15759 whole entry): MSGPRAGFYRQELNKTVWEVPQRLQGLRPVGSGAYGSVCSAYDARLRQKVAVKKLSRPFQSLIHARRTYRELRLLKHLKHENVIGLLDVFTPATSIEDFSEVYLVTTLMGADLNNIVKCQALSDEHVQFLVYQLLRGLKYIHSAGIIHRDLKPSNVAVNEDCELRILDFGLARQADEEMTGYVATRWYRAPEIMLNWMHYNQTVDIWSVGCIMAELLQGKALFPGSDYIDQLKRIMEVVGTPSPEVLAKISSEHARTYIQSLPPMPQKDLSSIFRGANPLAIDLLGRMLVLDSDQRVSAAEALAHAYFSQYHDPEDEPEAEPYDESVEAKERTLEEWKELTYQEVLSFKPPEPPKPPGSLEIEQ

[7] = target: Mitogen-activated protein kinase 11 (Homo sapiens) (UniProt Q15759); conditions: at 1 µM
[8] = target: T1, Mitogen-activated protein kinase 13 (Homo sapiens) (UniProt O15264); conditions: at 0.1 µM
T1 sequence (whole entry): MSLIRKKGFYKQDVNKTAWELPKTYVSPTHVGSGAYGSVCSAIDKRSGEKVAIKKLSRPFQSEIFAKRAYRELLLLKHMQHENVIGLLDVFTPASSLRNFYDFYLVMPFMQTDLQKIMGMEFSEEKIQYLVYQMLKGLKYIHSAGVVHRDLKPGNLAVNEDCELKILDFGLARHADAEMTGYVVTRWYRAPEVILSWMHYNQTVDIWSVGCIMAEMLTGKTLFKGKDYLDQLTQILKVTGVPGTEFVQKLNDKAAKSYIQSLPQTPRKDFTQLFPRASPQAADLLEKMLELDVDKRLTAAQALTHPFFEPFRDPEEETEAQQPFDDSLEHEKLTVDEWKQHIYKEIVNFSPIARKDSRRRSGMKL

[9] = target: T1, Mitogen-activated protein kinase 13 (Homo sapiens); conditions: at 1 µM
[10] = target: T2, Mitogen-activated protein kinase 12 (Homo sapiens) (UniProt P53778); conditions: at 0.1 µM
T2 sequence (whole entry): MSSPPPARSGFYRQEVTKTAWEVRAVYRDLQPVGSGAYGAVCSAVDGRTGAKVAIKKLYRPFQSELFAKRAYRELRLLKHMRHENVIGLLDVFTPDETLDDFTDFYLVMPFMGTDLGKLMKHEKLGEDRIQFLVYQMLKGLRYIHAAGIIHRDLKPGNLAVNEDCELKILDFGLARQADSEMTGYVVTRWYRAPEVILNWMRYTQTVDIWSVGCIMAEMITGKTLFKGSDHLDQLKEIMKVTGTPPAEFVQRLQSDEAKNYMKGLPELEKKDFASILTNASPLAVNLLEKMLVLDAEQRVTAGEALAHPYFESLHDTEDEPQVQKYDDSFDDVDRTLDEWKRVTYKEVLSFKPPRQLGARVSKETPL

Chain of SRSF protein kinase 3 (Homo sapiens) (Q9UPE1 whole entry): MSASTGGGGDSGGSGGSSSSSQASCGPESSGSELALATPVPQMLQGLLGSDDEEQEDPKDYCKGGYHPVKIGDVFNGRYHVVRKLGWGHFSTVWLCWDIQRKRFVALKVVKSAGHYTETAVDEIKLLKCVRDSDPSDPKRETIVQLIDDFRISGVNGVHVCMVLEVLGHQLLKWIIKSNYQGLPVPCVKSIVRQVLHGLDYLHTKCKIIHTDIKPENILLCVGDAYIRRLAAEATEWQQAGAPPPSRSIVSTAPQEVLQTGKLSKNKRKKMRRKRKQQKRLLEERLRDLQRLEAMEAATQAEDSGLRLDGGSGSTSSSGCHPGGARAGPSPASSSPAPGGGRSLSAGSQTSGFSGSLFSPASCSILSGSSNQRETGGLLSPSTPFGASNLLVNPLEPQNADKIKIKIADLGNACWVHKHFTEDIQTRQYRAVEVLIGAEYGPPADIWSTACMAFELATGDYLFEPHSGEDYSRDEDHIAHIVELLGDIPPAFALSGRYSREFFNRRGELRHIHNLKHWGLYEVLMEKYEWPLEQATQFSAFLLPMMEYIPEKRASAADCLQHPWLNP
Chain of Mitogen-activated protein kinase 3 (Homo sapiens) (P27361 whole entry): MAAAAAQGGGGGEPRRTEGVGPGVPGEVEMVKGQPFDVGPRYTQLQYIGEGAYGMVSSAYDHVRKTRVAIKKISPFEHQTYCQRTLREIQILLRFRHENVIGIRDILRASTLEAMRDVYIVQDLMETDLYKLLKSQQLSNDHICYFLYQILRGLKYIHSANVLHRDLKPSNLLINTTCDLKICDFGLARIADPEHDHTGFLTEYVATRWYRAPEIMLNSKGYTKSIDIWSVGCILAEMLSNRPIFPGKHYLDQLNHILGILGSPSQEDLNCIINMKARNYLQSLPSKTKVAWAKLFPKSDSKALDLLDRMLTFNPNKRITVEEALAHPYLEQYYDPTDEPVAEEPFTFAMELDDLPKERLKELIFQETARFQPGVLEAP

Compound	inhibition [1]	inhibition [2]	inhibition [3]	inhibition [4]	inhibition [5]	inhibition [6]	inhibition [7]	inhibition [8]	inhibition [9]	inhibition [10]
Nc1nc(-c2cccc(Cl)c2)c(-c2ccc3ncccc3n2)s1	2.62%	-1.86%	0.63%	8.73%	50%	5.89%	19.1%	3.72%	5.27%	8.76%
N#Cc1c(NC(=O)CN2CCOCC2)sc2c1CCCC2	6.78%	-1.65%	2.65%	5.67%	9.2%	1.86%	7.38%	6%	5.61%	3.4%
COC(=O)Nc1nc2ccc(Oc3ccc(NC(=O)Nc4cccc(Cl)c4)cc3)cc2[nH]1	-0.19%	-1.41%	1.25%	7.99%	12%	3.94%	8.82%	0.49%	-0.38%	0.03%
COc1ccc(-c2oc3ncnc(N)c3c2-c2ccc(NC(=O)Nc3cc(C(F)(F)F)ccc3F)cc2)cc1	4.66%	2.74%	48.7%	4.62%	30.4%	5.32%	37.8%	1.95%	15.3%	-3.37%
Clc1ccc(-c2nn3ncccc3c2-c2ccnc(Nc3ccccc3)n2)cc1	0.24%	-0.67%	-1.16%	46.5%	82.8%	13.1%	58.8%	0.09%	1.39%	2.11%
CC(=O)Nc1cccc(C#Cc2cncnc2Nc2ccc(OCc3cccc(F)c3)c(Cl)c2)c1	3.68%	1.32%	-0.25%	3.3%	5.63%	0.27%	1.34%	2.42%	2.73%	0.58%
CCc1nn2ncccc2c1-c1ccnc(NC2CC2)n1	4.9%	-0.73%	-0.47%	4.19%	7.08%	5.64%	7.82%	3.24%	3.22%	2.35%
Nc1nc(-c2ccc(F)cc2)c(-c2ccc3ncccc3n2)s1	3.86%	-0.15%	2.22%	23.6%	76.4%	7.76%	33.1%	5.53%	5.76%	1.26%
CNC(=O)c1cncc(/C=C/c2ccccc2Cl)c1	2.18%	-0.92%	2.45%	-6.55%	-0.16%	2.14%	2.01%	1.17%	-0.14%	-1.75%
CCN(CC)S(=O)(=O)c1ccc(OC)c(Nc2ncc(-c3ccccc3)o2)c1	4.26%	0.09%	0.88%	1.78%	1.27%	3.74%	4.45%	-0.22%	-0.16%	-2.06%
COc1cc(/C=N/Nc2ncnc3[nH]ncc23)ccc1O	6.69%	0.77%	1.87%	7.26%	6.91%	4.13%	4.56%	1.51%	5.72%	0.15%
CC(C)(CO)CNC(=O)c1ccc2c(c1)/C(=N/Nc1ccc(S(N)(=O)=O)cc1)C(=O)N2	16.6%	-0.87%	-1.79%	2.1%	1.84%	2.96%	9.13%	-0.56%	0.83%	-0.2%
COC(=O)c1sc(-n2cnc3cc(OC)c(OC)cc32)cc1OCc1ccccc1C(F)(F)F	2.3%	-0.91%	-2.27%	2.39%	9.56%	6.02%	8.21%	-0.67%	4.4%	0.89%
c1cc(-c2cnn3nc(N4CCOCC4)ccc23)nc(NC2CC2)n1	3.9%	2.15%	9.24%	6.66%	16.6%	3.09%	13.1%	6.27%	19.7%	0.63%
CCN1CCC(CC(=O)Nc2n[nH]c3nnc(-c4cccc(F)c4F)cc23)CC1	2.9%	-0.22%	0.53%	1.3%	1.76%	2.75%	4.66%	1.08%	0.01%	1.4%
CC(C)COC(=O)c1ccc2c(c1)/C(=C/Nc1ccc(S(N)(=O)=O)cc1)C(=O)N2	13.5%	-1.27%	-1.97%	-0.94%	-2.21%	-0.49%	7.86%	-1%	1.38%	0.22%
CCn1c(-c2nonc2N)nc2ccccc21	1.82%	2.33%	1.24%	1.01%	4.34%	3.58%	4.06%	2.36%	3.3%	0.66%

Compound	inhibition [1]	inhibition [2]	inhibition [3]	inhibition [4]	inhibition [5]	inhibition [6]	inhibition [7]	inhibition [8]	inhibition [9]	inhibition [10]
COc1cccc(-n2ncc3c(N/N=C/c4ccc(F)cc4)ncnc32)c1	3.8%	-0.53%	1.02%	2.2%	7.4%	4.13%	6.02%	6.87%	6.81%	-0.23%
COc1cc2c(cc1Nc1nc(Nc3ccsc3C(N)=O)c3cc[nH]c3n1)N(C(=O)CN(C)C)CCC2(C)C	3.62%	0.09%	3.51%	4.03%	10.7%	5.19%	8.81%	2.03%	9.12%	1.64%
COc1ccc2c(-c3ccnc(Nc4cccc(OC(F)(F)F)c4)n3)cnn2n1	3.9%	-1.04%	2.71%	2.92%	8.4%	0.17%	5.04%	-1.73%	7.58%	1.78%
Fc1cccc(COc2ccc(Nc3ncnc4sc(-c5ccco5)cc34)cc2Cl)c1	4.3%	-0.82%	1.38%	7.31%	6.29%	4.57%	6.75%	4.02%	3.46%	3.22%
NC(=O)c1sc(-n2cnc3ccc(C(F)(F)F)cc32)cc1OCc1ccccc1Br	0.62%	-1.67%	-0.41%	8.95%	10.3%	2.71%	5.44%	-1.12%	3.69%	1.64%
Cc1cccc2c1NC(=O)/C2=N\Nc1ccc(S(N)(=O)=O)cc1	2.55%	0.51%	1.03%	3.09%	5.54%	1.05%	1.3%	1.89%	3.48%	-3.68%
Fc1ccc(-c2nn3ncccc3c2-c2ccnc(Nc3ccc4c(c3)OCCO4)n2)cc1	11.3%	-0.97%	-1.91%	72%	92.8%	48.6%	78.7%	3.53%	6.19%	2.92%
NS(=O)(=O)c1ccc(N/N=C2\C(=O)Nc3ccc4ncccc4c32)cc1	30.9%	-0.65%	-0.87%	0.75%	12.3%	7.81%	26.7%	0.25%	10%	3.34%
COc1cc2ncn(-c3cc(OCc4ccccc4C(F)(F)F)c(C(=O)N(C)C)s3)c2cc1OC	-0.07%	-2.08%	-1.83%	7.43%	1.82%	-4.05%	1.82%	-0.21%	0.14%	0.9%
COc1cc(Nc2nccc(Nc3ccc4c(C)n[nH]c4c3)n2)cc(OC)c1OC	2.18%	1.08%	0.79%	4.78%	10%	2.04%	6.13%	3.72%	4.71%	-0.26%
CN1CCC(n2cnc(-c3ccc(F)cc3)c2-c2ccnc(N)n2)CC1	3.12%	-0.19%	-0.82%	49.7%	83%	5.11%	30.6%	0.27%	4.13%	0.59%
[O-][S+]1CCN(Cc2ccc(-c3ccc4ncnc(Nc5ccc(OCc6cccc(F)c6)c(Cl)c5)c4c3)o2)CC1	4.13%	-2.3%	-1%	15.9%	14.9%	7.73%	6.99%	4.67%	3%	3.02%
COc1ccc2[nH]c3c4[nH]c5ccc(OC)cc5c4c4c(c3c2c1)C(=O)NC4=O	6.91%	1.23%	18.3%	4.65%	10.8%	3.15%	7.66%	0.8%	2.74%	4.16%
Fc1ccc(-c2cc(-c3c[nH]nc3-c3ccccn3)ccn2)cc1	4.81%	-1.32%	1.09%	5.14%	37%	5.12%	12.5%	-1%	3.97%	2.24%
Cc1ccc(O)cc1Nc1ccnc2cc(-c3ccccn3)ccc12	4.04%	1.4%	0.54%	13.9%	58.8%	4.81%	9.25%	5.51%	2.99%	1.52%
NS(=O)(=O)c1ccc(Nc2ncc(-c3ccccc3)o2)cc1	3.8%	-0.01%	1.63%	3.61%	9.04%	6.06%	7.67%	3.81%	5.86%	0.56%
